For orientation: AC50 means the midpoint of the concentration-response curve, whichever way the signal moves.

Each structure is given as a SMILES string. Where “and” joins values, the source holds several entries; their conditions need not be identical. Equal entries are not always repeated. Inconclusive results are not listed. Calls of active or inactive are those of the source. The calls were made as follows: active = hit-call score of the fitted dose curve at least 0.9, where 1 is the maximum; inconclusive = response in the unintended direction; inactive = score below 0.9.

The test system of one experiment is Thyroperoxidase (TPO), gene 54314. Nature of the experiment: CCTE_Simmons_AUR_rTPO: CCTE's Amplex UltraRed Assay for Thyroperoxidase (TPO) Inhibition, Simmons Lab (AID 2283662).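 As to AC50: potency for loss of signal meaning inhibition of peroxidase activity.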 The method in brief:
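Endpoint is decreased Amplex UltraRed fluorescence after a 30-min, 37C reaction of rat thyroid microsomes with 300 uM H2O2. Eight test concentrations (5 nM–87.5 uM final) in 0.5% DMSO, three biological replicates each.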
In the case of `O=C(O)CCCCCCCCC(=O)O`, the molecule was called inactive.
Consider `CSCCC=O`, for which the concentration at half-maximal activity (AC50) is 43.8 µM (active).
In the case of `CS(=O)(=O)OCCCCOS(C)(=O)=O`, the AC50 was 30.6 µM (active).
With `CC(C)CCCCCCCCCCCCCCC(=O)O`, the AC50 was 43.8 µM (active).
Consider `Cc1cc(C)nc(NS(=O)(=O)c2ccc(N)cc2)n1`, for which the half-maximal activity concentration (AC50) was 14.3 µM (active).
In the case of `O=C1OC[C@H](Cc2cccc(O)c2)[C@H]1Cc1cccc(O)c1`, the half-maximal activity concentration (AC50) is 7.74 µM (active).
Take `O=C(O)c1ccc(O)cc1`: the AC50 is 35.3 µM (active).
Turning to `O=C(Nc1ccc2c(O)c(N=Nc3ccc(N=Nc4ccc(S(=O)(=O)O)cc4)cc3)c(S(=O)(=O)O)cc2c1)c1ccccc1`, the concentration at half-maximal activity (AC50) is 32.7 µM (active).
With `CN(C)c1cccc(O)c1`, the concentration at half-maximal activity (AC50) was 1.34 µM (active).
The same measure, in the same setting: then `Cc1ccc(S(=O)(=O)Oc2ccc(N=Nc3ccc(-c4ccc(N=Nc5c(O)ccc6cc(S(=O)(=O)O)cc(S(=O)(=O)O)c56)c(C)c4)cc3C)cc2)cc1`, with 18.2 µM (active).
On to `CCOc1ccc(N=Nc2ccc(C=Cc3ccc(N=Nc4ccc(OCC)cc4)cc3S(=O)(=O)O)c(S(=O)(=O)O)c2)cc1`, for which the concentration at half-maximal activity (AC50) is 30.2 µM (active).
For `CC(C)NCC(O)COc1ccc(CC(N)=O)cc1` (centres undefined), the outcome was inactive.
In the case of `COc1ccccc1N=Nc1c(S(=O)(=O)O)cc2cc(S(=O)(=O)O)cc(NC(C)=O)c2c1O`, the AC50 was 34.8 µM (active).
With `C=C1CC[C@H](O)C/C1=C/C=C1\CCC[C@]2(C)[C@@H]([C@H](C)/C=C/[C@H](C)C(C)C)CC[C@@H]12`, the half-maximal activity concentration (AC50) is 41.3 µM (active).
Same read-out and setting: with `Nc1ccc2cc(S(=O)(=O)O)cc(O)c2c1N=Nc1ccccc1C(F)(F)F` the figure was 20.2 µM (active).
Still for that read-out and setting: with `CCc1cc(C(C)(C)C)c(O)c(C(C)(C)C)c1` the figure was 4.83 µM (active); with `O=c1c(O)c(-c2ccc(O)cc2)oc2cc(O)cc(O)c12`, 0.0805 µM (active).
As for `[O-]n1ccccc1=S.[O-]n1ccccc1=S.[Zn+2]`, the AC50 was 3.72 µM (active).
For `CCc1ccc(O)cc1`, the result was inactive.
Regarding `CCOc1ccccc1O`, the concentration at half-maximal activity (AC50) is 19.1 µM (active).
Still for that read-out and setting: then `CC(CN=Cc1ccccc1O)N=Cc1ccccc1O` (centres undefined), with 26 µM (active); and `CCCCCCCCC=CCCCCCCCC1=NCCN1CCO`, with 37.9 µM (active) and 8.64 µM (active).
As for `CCCCCCCCc1ccc(S(=O)(=O)O)cc1`, the AC50 was 43.8 µM (active).
Same read-out and setting: then `COc1ccc(N=Nc2cc(C)c(N=Nc3ccc(S(=O)(=O)O)cc3)cc2OC)cc1`, with 53.9 µM (active); and `CCCCC(CC)COC(=O)c1ccc(O)cc1` (centres undefined), with 44.7 µM (active); and `CCc1cc(Cc2cc(CC)cc(C(C)(C)C)c2O)c(O)c(C(C)(C)C)c1`, with 1.8 µM (active).
For the molecule `Cc1cc(S(=O)(=O)O)ccc1N=Nc1c(O)ccc2ccccc12`, the AC50 was 35 µM (active).
Regarding `CCCCCCCCCCCCCCN(CCO)CCO`, the half-maximal activity concentration (AC50) was 44.8 µM (active).
For `CCCCCC(C=O)=Cc1ccccc1`, the AC50 is 19.4 µM (active).
With `CCOC(=O)c1ccc(N)cc1`, the concentration at half-maximal activity (AC50) was 22.2 µM (active).
Still for that read-out and setting: with `Oc1ccc2cc(SSc3ccc4cc(O)ccc4c3)ccc2c1` the figure was 2.45 µM (active).

System in a further experiment: not listed separately
In words: CCTE_Simmons_CellTiterGLO_HEK293T: Viability Assessment in CCTE's Assays for Thyroperoxidase (TPO) Inhibition, Simmons Lab (AID 2283665).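 As to AC50: cells exposed to compound for 24 h before readout; actives reduce ATP signal below DMSO vehicle meaning cytotoxicity.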 The method in brief: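 Luciferase-coupled ATP content after 24 h exposure gives viability; 8-point series from 5 nM to 87.5 uM final in 0.5% DMSO. Human HEK293T cells, 1% FBS medium, three biological replicates, dichlone positive control.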
In general terms: ATP-based viability assays read luminescence as a measure of living cells.
Regarding `O=C(O)CCCCCCCCC(=O)O`, the outcome was inactive.
As for `CS(=O)(=O)OCCCCOS(C)(=O)=O`, the result was inactive.
Still for that read-out and setting: then `O=C(O)c1ccc(O)cc1`, with “inactive”.
For the molecule `O=C(Nc1ccc2c(O)c(N=Nc3ccc(N=Nc4ccc(S(=O)(=O)O)cc4)cc3)c(S(=O)(=O)O)cc2c1)c1ccccc1`, the half-maximal activity concentration (AC50) is 14.4 µM (active).
In the case of `CN(C)c1cccc(O)c1`, the outcome was inactive.
Regarding `Cc1ccc(S(=O)(=O)Oc2ccc(N=Nc3ccc(-c4ccc(N=Nc5c(O)ccc6cc(S(=O)(=O)O)cc(S(=O)(=O)O)c56)c(C)c4)cc3C)cc2)cc1`, the concentration at half-maximal activity (AC50) was 18.3 µM (active).
On to `CCOc1ccc(N=Nc2ccc(C=Cc3ccc(N=Nc4ccc(OCC)cc4)cc3S(=O)(=O)O)c(S(=O)(=O)O)c2)cc1`, for which the half-maximal activity concentration (AC50) is 89.1 µM (active).
The same measure, in the same setting: with `COc1ccccc1N=Nc1c(S(=O)(=O)O)cc2cc(S(=O)(=O)O)cc(NC(C)=O)c2c1O` the figure was 12.2 µM (active); with `C=C1CC[C@H](O)C/C1=C/C=C1\CCC[C@]2(C)[C@@H]([C@H](C)/C=C/[C@H](C)C(C)C)CC[C@@H]12`, 78.7 µM (active); with `Nc1ccc2cc(S(=O)(=O)O)cc(O)c2c1N=Nc1ccccc1C(F)(F)F`, 31.1 µM (active).
On to `CCc1cc(C(C)(C)C)c(O)c(C(C)(C)C)c1`, for which the AC50 was 24.3 µM (active).
With `O=c1c(O)c(-c2ccc(O)cc2)oc2cc(O)cc(O)c12`, the molecule was classed as inactive.
For the molecule `[O-]n1ccccc1=S.[O-]n1ccccc1=S.[Zn+2]`, the AC50 is 2.57 µM (active).
Take `CCCCCCCCC=CCCCCCCCC1=NCCN1CCO`: the AC50 was 14 µM (active) and 13.8 µM (active).
As for `CCCCCCCCc1ccc(S(=O)(=O)O)cc1`, the AC50 was 83.5 µM (active).
On to `COc1ccc(N=Nc2cc(C)c(N=Nc3ccc(S(=O)(=O)O)cc3)cc2OC)cc1`, for which the concentration at half-maximal activity (AC50) is 77.9 µM (active).
For the molecule `CCCCC(CC)COC(=O)c1ccc(O)cc1` (centres undefined), the concentration at half-maximal activity (AC50) was 24.7 µM (active).
For `CCc1cc(Cc2cc(CC)cc(C(C)(C)C)c2O)c(O)c(C(C)(C)C)c1`, the AC50 was 11.1 µM (active).
With `Cc1cc(S(=O)(=O)O)ccc1N=Nc1c(O)ccc2ccccc12`, the half-maximal activity concentration (AC50) is 24 µM (active).
On to `CCCCCCCCCCCCCCN(CCO)CCO`, for which the AC50 was 21.4 µM (active).
In the case of `CCCCCC(C=O)=Cc1ccccc1`, the half-maximal activity concentration (AC50) is 88.1 µM (active).
Same read-out and setting: with `CCOC(=O)c1ccc(N)cc1` the figure was 21.1 µM (active).
For the molecule `Oc1ccc2cc(SSc3ccc4cc(O)ccc4c3)ccc2c1`, the AC50 is 74.3 µM (active).

The values are drawn from PubChem BioAssay (EPA / NIEHS).
